Screening results from PubChem BioAssay.
hNpr1 antagonist = human Npr1 receptor antagonism. AID 1347048. Potency, µM (doses to about 46.3 µM), inactives show top-dose activity change, negative = inhibition, usual class: inhibitors. 1.6% of 76,000 active. HEK293 hNpr1 GloSensor cGMP, ANP-stimulated luminescence. P16066; calls by dose curve; further: nearly all actives have a fitted effect of over 60% in size
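HEK293 cells stably expressing human Npr1 and cGMP GloSensor pGS-40F, loaded 2 h with 2% GloSensor reagent, given compound 30 min at room temperature. Luminescence read before and 20 min after 0.1 nM hNppA.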
FLuc inh = blocks purified firefly luciferase enzyme activity. Potency, µM (titrated, usually from 115 µM), hits mostly inhibitors. 2.5% of 76,000 active. purified P. pyralis luciferase, luminescence, biochemical. AID 1347043; further: nearly all actives have a fitted effect of over 65% in size
Target sequence (P08659 whole entry, looked up): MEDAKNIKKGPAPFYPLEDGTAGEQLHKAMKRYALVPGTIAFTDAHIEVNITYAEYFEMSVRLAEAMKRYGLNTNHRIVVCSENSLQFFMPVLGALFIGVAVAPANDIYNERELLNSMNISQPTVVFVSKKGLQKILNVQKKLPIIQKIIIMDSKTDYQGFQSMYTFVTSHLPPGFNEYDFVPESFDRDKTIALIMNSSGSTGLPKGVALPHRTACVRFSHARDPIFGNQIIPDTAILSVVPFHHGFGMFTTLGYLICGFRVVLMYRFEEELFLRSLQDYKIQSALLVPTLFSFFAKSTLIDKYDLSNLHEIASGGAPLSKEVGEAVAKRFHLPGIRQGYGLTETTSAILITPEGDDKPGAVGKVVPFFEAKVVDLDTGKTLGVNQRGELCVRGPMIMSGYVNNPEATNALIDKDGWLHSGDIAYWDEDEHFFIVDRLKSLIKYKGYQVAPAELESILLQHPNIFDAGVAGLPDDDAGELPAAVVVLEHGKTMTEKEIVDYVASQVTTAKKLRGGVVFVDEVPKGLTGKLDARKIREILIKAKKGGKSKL
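Purified 10nM P. pyralis luciferase with 10uM D-luciferin and 10uM ATP in 50mM Tris acetate pH 7.5, 10mM Mg acetate, 0.01% Tween-20, 0.05% BSA. qHTS titration; luminescence read by CCD imager.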
3T3 cytotox = NIH 3T3 cell cytotoxicity. NIH 3T3 viability, CellTiter-Glo ATP luminescence, 48-72 h. Potency, µM (series often up to 96.7 µM), for inactives: at the highest dose activity change, negative = cytotoxicity, actives largely listed as inhibitors. 4.3% of 94,000 active; further: nearly all actives have a fitted effect of over 55% in size
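Cytotoxicity was measured by CellTiter-Glo ATP luminescence after 48 or 72 h compound exposure at 37 °C. Mouse NIH 3T3 fibroblasts were seeded at 400 cells/well and dosed by 23 nL pin transfer.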
HEK cytotox = kills HEK 293 cells; Potency, µM (top dose mostly 115 µM), for inactives: top-dose activity change, negative = cytotoxicity, actives largely listed as inhibitors; AID 1345083; HEK 293 viability, ATP luminescence (CellTiter-Glo), 48-72 h; 6.6% of 94,000 active; further: nearly all actives have a fitted effect of over 60% in size
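Read-out: CellTiter-Glo ATP luminescence. Cells: HEK 293, 250 cells/well. Exposure: 48 or 72 hr, 37 degree Celsius.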
Starred values were filed as active, the others as inactive; ! = not active in a repeat; [ ] = dose if it differs, or a comment. Only some compounds are listed: those with a hit (about 11% of all), similar ones and a draw of the others. Unless noted, the call rests on the fitted dose curve; in most records, active means well fitted curve in the direction sought with a large enough effect; inconclusive means small, poorly fitted or top-dose-only effect, or another doubt; inactive means no such curve, though single readings can be large; an effect the other way counts as inactive or inconclusive. On the % scale 0 is the no-effect control and ±100 the full control effect; potency means the concentration at half of the fitted maximal effect.

`O=C1NC(C(=O)Nc2ccc3c(c2)OCCO3)Cn2cccc21` (centres undefined) gave hNpr1 antagonist 1%, FLuc inh inconclusive, 3T3 cytotox inactive and HEK cytotox -6%.
O=C(Nc1cccc(-c2ccc(N3CCCC3)nn2)c1)Nc1cc(F)ccc1F was read as hNpr1 antagonist inconclusive, FLuc inh 5µM*, 3T3 cytotox inconclusive and HEK cytotox inconclusive.
Cc1c(-c2ccccc2F)[nH]c2ccc(CNC(=O)CN3CC(=O)NC3=O)cc12 was read as hNpr1 antagonist -5%, FLuc inh 16µM*, 3T3 cytotox inconclusive and HEK cytotox inconclusive.
`O=C(c1ccc(F)cc1)N1CC[C@H](c2nc3ccc(F)cc3[nH]2)C1` gave hNpr1 antagonist -1%[70.6 µM], FLuc inh inactive, 3T3 cytotox -24%[174 µM] and HEK cytotox -29%[172 µM].
CCOC(=O)[C@@H]1[C@@H](OC)C(=O)N(C)C12CCN(C(=O)C1CCC1)CC2 was read as 3T3 cytotox inconclusive and HEK cytotox -8%.
`O=C(COc1ccc(-n2cnnn2)cc1)N1CCCC2(CCOC2)C1` (centres undefined) gave hNpr1 antagonist 12%, FLuc inh inactive, 3T3 cytotox -8% and HEK cytotox -7%.
Screening COc1ccccc1-c1cccc(CN2CCC(N[S+](=O)([O-])c3ccccc3)CC2)c1 returned 3T3 cytotox 32µM* and HEK cytotox 40µM*.
C[S+](=O)([O-])NCc1nnc2n1C(C(=O)NC1CCCCCC1)CC2 (centres undefined) was read as 3T3 cytotox -16%[174 µM] and HEK cytotox -17%[230 µM].
Cc1ccc(C(=O)N2CCCC(n3cc(-c4nc(C5CC5)no4)nn3)C2)s1 (centres undefined) was read as hNpr1 antagonist -8%, FLuc inh inactive, 3T3 cytotox -27% and HEK cytotox inconclusive.
O=C(NCCc1nc(-c2cccnc2)no1)c1coc2c1C(=O)CCC2 was read as hNpr1 antagonist -6%, FLuc inh inactive, 3T3 cytotox inconclusive and HEK cytotox inconclusive.
`CCOCC1(C)COc2ccc(C(=O)NCc3cc(OC)cc(OC)c3)cc2N1` (centres undefined) gave hNpr1 antagonist -22%[70.6 µM], FLuc inh inactive, 3T3 cytotox -9%[138 µM] and HEK cytotox inconclusive.
`O=C(Nc1ccc(Cl)cc1)N1Cc2[nH]cnc2C[C@H]1c1nc(-c2ccc(OC(F)(F)F)cc2)no1` gave hNpr1 antagonist inconclusive, FLuc inh inactive, 3T3 cytotox 25µM* and HEK cytotox 20µM*.
Screening CN1CCN(c2ccc(-c3nccc4c(=O)cc(N(C)C5CCOCC5)oc34)cn2)CC1 returned hNpr1 antagonist 4%[70.6 µM], FLuc inh inactive, 3T3 cytotox 89µM* and HEK cytotox inactive.
COc1ccc(CNC(=O)CC[C@@H]2CNC(=O)[C@@H]3C[C@H](NCc4ccccc4)CN23)cc1 was read as hNpr1 antagonist 3%, FLuc inh inactive, 3T3 cytotox inactive and HEK cytotox inactive.
Screening C#CCNC(=O)C1CCN(c2nccc(Nc3ccccc3Cl)n2)CC1 returned 3T3 cytotox 45µM* and HEK cytotox inconclusive.
Screening O=C1NCCCCCN(Cc2cn[nH]c2-c2ccccc2)[C@H]2CCC[C@@H]12 returned hNpr1 antagonist 3%, FLuc inh inactive, 3T3 cytotox inconclusive and HEK cytotox inconclusive.
`O=C([C@H]1CCCN1C(=O)Nc1ccc(Cl)cc1)N1CCC(N2CCOC2=O)CC1` gave 3T3 cytotox 4% and HEK cytotox inactive.
`COc1ccc(OC)c(S(=O)(=O)Nc2nc3c(s2)C[C@]2(C)CC[C@@H]4[C@H](OC(=O)[C@H]4C)[C@H]2[C@@H]3C)c1` gave hNpr1 antagonist 0%, FLuc inh inactive, 3T3 cytotox inconclusive and HEK cytotox inconclusive.
For CC(C)(C)c1ccnc(N[C@H]2CO[C@H]3[C@@H]2OC[C@@H]3NC(=O)NCc2ccccc2)n1 the results were hNpr1 antagonist -23%[70.6 µM], FLuc inh inactive, 3T3 cytotox inconclusive and HEK cytotox 89µM*.
For CCOC(=O)c1cccc(NC(=O)C2=CC(C)(C)Oc3ccc(OC)cc32)c1 the results were 3T3 cytotox 28µM* and HEK cytotox 25µM*.
Screening CCN1c2cc(C(=O)Nc3ccc(F)c(Cl)c3)ccc2C(=O)N2CCCCCC21 (centres undefined) returned hNpr1 antagonist -7%, FLuc inh inactive, 3T3 cytotox 32µM* and HEK cytotox 16µM*.
Screening OCc1ccc(CN2C[C@H](O)C[C@H]2c2nc(-c3cccnc3)no2)o1 returned hNpr1 antagonist 8%[70.6 µM], FLuc inh inactive, 3T3 cytotox -3%[174 µM] and HEK cytotox inconclusive.
`O=C1COc2ccc(OCc3cncs3)nc2CN1Cc1ccccc1` gave hNpr1 antagonist -28%[70.6 µM], FLuc inh inactive, 3T3 cytotox inconclusive and HEK cytotox inconclusive.
Screening Cc1cccc(C)c1-c1nc(C(=O)N2CCOCC2)n2ccccc12 returned 3T3 cytotox -24% and HEK cytotox -19%.
For COCCNc1ncc(-c2ccc(OC)cc2)c2c1OCC2 the results were hNpr1 antagonist 5%[70.6 µM], FLuc inh 45µM*, 3T3 cytotox inconclusive and HEK cytotox inconclusive.
Screening O=C1CCN(C(=O)c2ccsc2)CCCC(c2nc(-c3cnccn3)no2)CCN1 (centres undefined) returned hNpr1 antagonist 4%, FLuc inh inactive, 3T3 cytotox inactive and HEK cytotox 0%.
`O=C(c1ccc(Cl)cc1)N1CCC2(CC1)Cc1ccccc1NC2=O` gave hNpr1 antagonist 2%, FLuc inh inactive, 3T3 cytotox 28µM*! and HEK cytotox inconclusive.
`O=C(Nc1ccc2c(c1)OCCO2)N1CCc2nn(CC3CC3)c(=O)n2CC1` gave 3T3 cytotox -14% and HEK cytotox -3%.
For Cn1cc(CN2C[C@@H]3C[C@H](C2)c2ccc(NS(=O)(=O)c4cccc(F)c4)c(=O)n2C3)c2ccccc21 the results were hNpr1 antagonist -23%, FLuc inh inactive, 3T3 cytotox 13µM* and HEK cytotox 32µM*.
For C#CCNC(=O)c1nc(-c2c(C)cccc2C)c2ccccn12 the results were hNpr1 antagonist -6%[70.6 µM], FLuc inh inactive, 3T3 cytotox inconclusive and HEK cytotox inconclusive.
For COc1ccccc1Nc1ncc2c(n1)CN([S+](=O)([O-])c1ccccc1)CCN2 the results were hNpr1 antagonist -11%[70.6 µM], FLuc inh inactive, 3T3 cytotox inconclusive and HEK cytotox 100µM*.
`c1cnc2nc(-c3c[nH]c4ncccc34)[nH]c2c1` gave hNpr1 antagonist 12%[70.6 µM], FLuc inh 89µM*, 3T3 cytotox inconclusive and HEK cytotox inconclusive.
COc1ccc2cc1Nc1ccc(cc1)C[C@H](NC(=O)Cc1cccc(Cl)c1)C(=O)N(C)[C@H](C(=O)NCCC(C)C)C2 was read as hNpr1 antagonist -1%, FLuc inh inactive, 3T3 cytotox 25µM* and HEK cytotox inconclusive.
Screening COc1ccc(-c2nc(-c3c(C)noc3C)cc3c2cc(C)n3CCN(C)C)cc1OC returned hNpr1 antagonist -16%[70.6 µM], FLuc inh inactive, 3T3 cytotox inconclusive and HEK cytotox 89µM*.
For Cn1nccc1CN1CCCC2(CC(c3cccc(C(F)(F)F)c3)=NO2)C1 (centres undefined) the results were hNpr1 antagonist 0%, FLuc inh inactive, 3T3 cytotox -26% and HEK cytotox 45µM*.
